Reference: PubChem BioAssay AID1430 (University of Pittsburgh Molecular Library Screening Center, 2008)
About 240 (0.11%) of roughly 220,000 compounds were called active.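 The calls were made as follows: active = inhibition of 50% or more in the single-dose primary screen; inactive = inhibition below 50%.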 The list comes from a sample in which actives are over-represented; it also holds similar structures and randomly drawn compounds.

These compounds were tested on hexokinase 1 [Trypanosoma brucei] (assay: TbHK1 enzyme activity blockers – biochemical, G6PDH-coupled NADH absorbance, MLSCN library, primary screen (AID 1430)). Details: recombinant TbHK1, G6PDH-coupled NADH A340; at 10 µM; hits give high values.
With `COC(=O)Nc1ccc(S(=O)(=O)N2CCN(CCN3C(=O)C4C5C=CC(C5)C4C3=O)CC2)cc1` (centres undefined) the inhibition was 1% (inactive).
For `Cc1cc(C)c2nc(SCC(=O)N(C)C3CCS(=O)(=O)C3)cc(C)c2c1` (centres undefined), the inhibition was -5.97% (inactive).
In the case of `CC(=O)Nc1ccc(S(=O)(=O)N(CCc2ccccc2)CC(=O)N/N=C/c2ccc(C(=O)O)cc2)cc1`, the inhibition was -12.9% (inactive).
For `NC(=O)c1ccccc1N=Cc1ccc2ccccc2c1`, the inhibition was 27.1% (inactive).
For `Cc1cc(=O)oc(C)c1C(=O)NC1CC(C)(C)NC(C)(C)C1`, the inhibition was -4.42% (inactive).
With `O=C(Nc1ccccc1)c1cc2ccccc2[nH]1` the inhibition was -8.21% (inactive).
In the case of `Cc1cc2nc(SCCN3CCOCC3)[nH]c2cc1C`, the inhibition was 2.94% (inactive).
With `Cc1ccc(S(=O)(=O)N(C)C)cc1NC(=O)/C=C/c1cccs1` the inhibition was 5.08% (inactive).
With `Cc1ccc(SC(=O)COc2ccc(C)c(C)c2)cc1` the inhibition was 7.35% (inactive).
For `Cc1ccc(-n2nc(N)c3c(=O)oc(N(C)C)nc32)cc1`, the inhibition was 0.228% (inactive).
With `C=C(C)C(=O)Nc1cccc(C2=NOC3(C2)C[C@H](C(N)=O)N(C(=O)C(c2ccccc2)c2ccccc2)C3)c1` (some centres undefined) the inhibition was 7.7% (inactive).
For `CC1(C)OC(=O)C(=CNC(CO)C(=O)O)C(=O)O1` (centres undefined), the inhibition was 2.5% (inactive).
`CCOC(=O)c1cccnc1NC(=O)c1ccncc1` was tested, and the inhibition was -3.95% (inactive).
`OC(CN1C2=NCCCN2c2ccccc21)c1ccc(Br)cc1` (centres undefined) was tested, and the inhibition was -1.72% (inactive).
In the case of `Cc1ccc(Nc2nc(CSc3nnc(-c4ccncc4)n3-c3ccccc3C)cs2)cc1`, the inhibition was -6.74% (inactive).
For `Cc1ccc(C2=N/C(=C\c3ccc(OS(=O)(=O)c4ccc(C)cc4)cc3)C(=O)O2)cc1`, the inhibition was 2.44% (inactive).
For `COc1ccc(C(C(=O)NC(C)(C)C)N(C(=O)Cn2nnc3ccccc32)c2ccc(C(C)=O)cc2)cc1O` (centres undefined), the inhibition was -2.52% (inactive).
For `Cc1cc(OC(=O)c2ccccc2)c([N+](=O)[O-])c(=O)[nH]1`, the inhibition was -5.67% (inactive).
For `Cc1nnsc1S(=O)(=O)Cc1ccccc1Cl`, the inhibition was 5.71% (inactive).
For `O=C(c1ccncc1)c1ccc([N+](=O)[O-])cc1`, the inhibition was -1.97% (inactive).
In the case of `COc1cc(Cl)c(C)cc1NC(=O)[C@@H]1CCCN1C(=O)c1cccs1`, the inhibition was -2.99% (inactive).
In the case of `COC(=O)c1ccc(NC(=S)NN2CCOCC2)cc1`, the inhibition was 0.284% (inactive).
With `COc1ccccc1NC(=O)CC(NCCN(C)C)C(=O)O` (centres undefined) the inhibition was -1.3% (inactive).
For `COC(=O)C1CCN(C(=O)c2cc(=O)[nH]c3ccccc23)CC1`, the inhibition was -8.77% (inactive).
With `CC1CCCN(C(=O)c2ccc3c(c2)C(=O)N(CCC2=CCCCC2)C3=O)C1` (centres undefined) the inhibition was 9.11% (inactive).
For `COCCNC(=O)c1ccc(-n2c(SCc3cccnc3)nc3ccccc3c2=O)cc1`, the inhibition was -6.28% (inactive).
`C[n+]1ccccc1C1CCCC/C1=N\Nc1ccc([N+](=O)[O-])cc1[N+](=O)[O-]` (centres undefined) was tested, and the inhibition was -18.3% (inactive).
With `CN(CC#CCC(c1ccccc1)c1ccccc1)C(C)(C)C` the inhibition was -4.21% (inactive).
With `CC(=O)c1ccc(S(=O)(=O)Nc2ccc(C(=O)NCC(c3ccccc3)N(C)C)cc2)cc1` (centres undefined) the inhibition was -5.8% (inactive).
In the case of `CC1(C)CC(=O)C=C(NCCN2CCNCC2)C1`, the inhibition was -12.2% (inactive).
`CCOC(=O)C1CCN(C(=O)C2(NC(=O)Nc3cccc(F)c3)CCCCC2)CC1` was tested, and the inhibition was -1.28% (inactive).
For `CCCCN(C(=O)c1ccc(OC(F)(F)F)cc1)c1c(N)n(CCC)c(=O)[nH]c1=O`, the inhibition was 2.61% (inactive).
In the case of `CCCN1CNC(=S)N(CCc2ccccc2)C1`, the inhibition was -4.25% (inactive).
With `COC(=O)c1nc(NC(=O)c2ccc(C(C)(C)C)cc2)n[nH]1` the inhibition was -1.14% (inactive).
`O=C(NCCN1CCOCC1)c1cc(Sc2cccc(Cl)c2)nc2ccccc12` was tested, and the inhibition was -12.6% (inactive).
With `COC(=O)CN1C(=O)N/C(=C/c2ccc(OC)c(C)c2OC)C1=O` the inhibition was -28.4% (inactive).
With `CC1CCN(S(=O)(=O)c2ccc(S(=O)(=O)NCc3cccnc3)cc2)CC1` the inhibition was 0.223% (inactive).
With `Cc1cccc(C)c1NC(=O)C(c1ccccc1)N1CC(=O)Nc2ccccc21` (centres undefined) the inhibition was 3.26% (inactive).
With `C=CCN1C=C2C(=O)C(C)(OC(=O)CCc3ccccc3)C(=O)C=C2C=C1c1ccc(C#N)cc1` (centres undefined) the inhibition was -9.51% (inactive).
`CSc1nnnn1-c1c(C)cc(C)cc1C` was tested, and the inhibition was -0.934% (inactive).
`COC(=O)c1cccc([N+](=O)[O-])c1CS(=O)(=O)c1ccc(C)cc1` was tested, and the inhibition was -5.68% (inactive).
With `O=C(/C=C\c1ccc2c(c1)OCO2)NC1(C(=O)Nc2ccc3c(c2)OCCO3)CCCCC1` the inhibition was -15.6% (inactive).
For `C/C(=N\Nc1cccc(C(=O)O)c1)c1ccc2c(c1)Nc1ccccc1S2`, the inhibition was -4.39% (inactive).
For `COc1ccc(NC(=O)c2cc3nc(-c4ccccc4)cc(C)n3n2)cc1OC`, the inhibition was -16.7% (inactive).
In the case of `COc1ccc(OC)c(NC(=O)N[C@H](Cc2ccccc2)C(=O)NN)c1`, the inhibition was -2.36% (inactive).
With `C/C(=N/Nc1ccc(Cl)cc1)c1cnnc(-c2ccccc2)n1` the inhibition was -3.6% (inactive).
For `CC1CC(C)CN(S(=O)(=O)c2ccc(C(=O)NN3CCOCC3)cc2)C1` (centres undefined), the inhibition was -4.58% (inactive).
`COCCNC(=S)N/N=C/c1c(C)[nH]c2ccccc12` was tested, and the inhibition was -58.6% (inactive).
`N#C/C(C(=S)Nc1ccccc1)=C1/NN=C(N2CCOCC2)N1c1ccccc1` was tested, and the inhibition was -22% (inactive).
With `O=S(=O)(NC1CCCCC1)c1ccc(F)c2ccccc12` the inhibition was 2.7% (inactive).
`COc1ccc(/C=N/S(=O)(=O)c2ccccc2)cc1OC` was tested, and the inhibition was -6.73% (inactive).
For `Cc1ccc(SC(C)C(=O)NCc2ccc(F)cc2)cc1` (centres undefined), the inhibition was 4.64% (inactive).
With `CC(C)COC(=O)n1c(=O)oc2ccc(S(=O)(=O)N3CCCCC3)cc21` the inhibition was -6.57% (inactive).
For `O=C(Nc1ccc(S(=O)(=O)N2CCOCC2)cc1)c1ccc2ncsc2c1`, the inhibition was -11% (inactive).
With `COC(=O)c1c(NC(=O)CCCC(=O)O)sc2c1CCCCC2` the inhibition was -10.9% (inactive).
In the case of `COC(=O)c1c(NC(=O)COC(=O)[C@@H](NS(=O)(=O)c2ccccc2)C(C)C)sc2c1CCC2`, the inhibition was -13.7% (inactive).
In the case of `Cc1ccc(CSc2nc3[nH]ncc3c(=O)[nH]2)cc1`, the inhibition was -4.89% (inactive).
With `COc1ccc(C(C#N)Nc2ccccc2C)cc1` (centres undefined) the inhibition was 4.57% (inactive).
`Cc1ccc(Cl)c(OCC(=O)NN2CCN(C)CC2)c1` was tested, and the inhibition was -3.39% (inactive).
`Cc1ccc(N(C(=O)Cc2cccs2)C(C(=O)NCC2CCCO2)c2ccncc2)cc1` (centres undefined) was tested, and the inhibition was -7.37% (inactive).
`CCN(C(=O)CN1CCN(Cc2ccccc2)CC1)c1c(N)n(Cc2ccccc2)c(=O)[nH]c1=O` was tested, and the inhibition was 4.79% (inactive).
With `C#CCOCCOCCOCCNc1nc(N2CCN(C(=O)[C@H](CCC(=O)O)n3cc(C(N)CO)nn3)CC2)nc(N2CCN(C(=O)[C@H](Cc3ccc(O)cc3)n3cc(C(N)[C@H](C)CC)nn3)CC2)n1` (some centres undefined) the inhibition was -6.04% (inactive).
In the case of `CC(C)(C)c1ccc(C(=O)NCc2nnc(SCC(=O)N3CCCc4ccccc43)n2-c2ccccc2)cc1`, the inhibition was -3.07% (inactive).
`COC(=O)NNC(=O)C1CCC(C)CC1` (centres undefined) was tested, and the inhibition was -0.712% (inactive).
With `Cc1nc2nc[nH]n2c(=O)c1C/C=C/c1ccccc1` the inhibition was -2.13% (inactive).
`O=C(CCc1[nH]c2ccccc2c1Sc1ccccc1)N(CCO)CCO` was tested, and the inhibition was 19.8% (inactive).
`Cc1cc(C(=O)N/N=C/c2cc([N+](=O)[O-])cc(C)c2O)n[nH]1` was tested, and the inhibition was 1.39% (inactive).
For `Cc1ccc(CNC(=O)CC2Sc3ccccc3NC2=O)cc1` (centres undefined), the inhibition was -3.22% (inactive).
With `COc1cccc(/C=N/Nc2ncc(C(F)(F)F)cc2Cl)c1O` the inhibition was 73.5% (active).
With `COc1ccc(C(=O)NC2(C(F)(F)F)NC(=O)N(CCCc3ccccc3)C2=O)c(OC)c1OC` (centres undefined) the inhibition was -4.23% (inactive).
In the case of `CCc1ccc(-c2nn(-c3ccccc3)cc2CSC(=N)N)cc1`, the inhibition was 14% (inactive).
With `Cn1nc(C(F)(F)F)cc1-c1ccc(/C=C(\C#N)C(=O)c2cccc(C(F)(F)F)c2)s1` the inhibition was 20.2% (inactive).
With `Cc1nn(-c2ccccc2)c(=O)c2noc(C)c12` the inhibition was -6.64% (inactive).
For `CC1(C)CC(=O)C=C(NCCCNC2CCCCC2)C1`, the inhibition was 58.6% (active).
In the case of `O=C(O)c1cccnc1NC1CCCC1`, the inhibition was -18.1% (inactive).
With `S=c1nccc(-c2cc(Cl)sc2Cl)[nH]1` the inhibition was -7.08% (inactive).
With `C/C(=N/NC(=O)CSc1ccccn1)c1ccc([N+](=O)[O-])cc1` the inhibition was -9.77% (inactive).
For `COC(C[C@H](O)CC(=O)COCc1ccccc1)OC`, the inhibition was -5.95% (inactive).
For `O=C(c1ccc2ccccc2n1)N1CCN(c2ccccc2Cl)CC1`, the inhibition was -6.88% (inactive).
For `CCc1ccc(CNC(=O)CCc2nc(-c3cccs3)no2)cc1`, the inhibition was -2.08% (inactive).
In the case of `O=C(NNC(=O)c1csc(-c2cccnc2)n1)Nc1ccc(Cl)cc1`, the inhibition was 1.85% (inactive).
With `Cc1ccc(Oc2nc(-c3ccccn3)nc3ccccc23)cc1` the inhibition was -12.7% (inactive).
With `COc1cc(/C=C2\SC(=S)N(Nc3ncc(C(F)(F)F)cc3Cl)C2=O)cc(OC)c1OC` the inhibition was -3.09% (inactive).
In the case of `O=C(OCC(=O)N1CCOCC1)c1ccc(N2CCOCC2)c([N+](=O)[O-])c1`, the inhibition was -6.48% (inactive).
`O=C(COC(=O)/C=C/c1cn(-c2ccccc2)nc1-c1cccnc1)Nc1ccc(Cl)cc1Cl` was tested, and the inhibition was -3.93% (inactive).
For `CCC(CC)C(=O)N1CCN(c2cccc(C)c2C)CC1`, the inhibition was -4.04% (inactive).
With `COc1cc(NC(=O)COC(=O)c2cnc(C)cn2)c(C)cc1[N+](=O)[O-]` the inhibition was -6.37% (inactive).
For `O=C(CN1C(=O)C2C3C=CC(C3)C2C1=O)NCC1COc2ccccc2O1` (centres undefined), the inhibition was -4.57% (inactive).
With `O=C(NC(=S)Nc1cc(C(F)(F)F)ccc1N1CCOCC1)c1ccc(-c2cccc(Cl)c2)o1` the inhibition was -33.5% (inactive).
In the case of `Cc1ccc(C)c(NC(=S)NNC(=O)c2csc(C)c2)c1`, the inhibition was 3.89% (inactive).
For `CCOC(=O)C(=O)Nc1nc(-c2ccccc2)c(CC)s1`, the inhibition was -8.25% (inactive).
For `O=C(CSc1nnc2ccc(-c3ccncc3)nn12)N1CCCCC1`, the inhibition was -7.7% (inactive).
With `O=C(CCN1C(=O)C2C3C=CC(C3)C2C1=O)Nc1ccccc1F` (centres undefined) the inhibition was -3.82% (inactive).
For `Cc1ccc(NC(=O)Cn2c(=O)n(CCC(=O)NC3CCN(Cc4ccccc4)CC3)c(=O)c3ccccc32)cc1`, the inhibition was 1.82% (inactive).
